# The sample as a whole holds a higher share of hits than the screen did.
# mHTT-CaM PPI inh: mutant huntingtin-calmodulin interaction inhibitors – biochemical, AlphaScreen, primary screen; AlphaScreen His-mHTT/GST-CaM binding, luminescence; inhibition, % at 15 µM; hit rate 3.6% among 190,000; P42858;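 note: 0% = both proteins with DMSO and 100% = one protein alone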
# Pf apPOL block: Pf-apPOL inhibitors, biochemical, fluorescence; Plasmodium falciparum apicoplast DNA polymerase (apPOL); Recombinant Pf-apPOL, molecular beacon fluorescence, 1.5 h; inhibition, % at 10 µM; hit rate 0.25% among 210,000; AID 1794808, 2022
# * hit, by the source's call; / = no result given. Cut-off read from the data, not from the text of the source: active = inhibition above about 50%; inactive = the rest.
SMILES,mHTT-CaM PPI inh,Pf apPOL block
Cc1ccc(NC(=O)CCn2c(N3CCCCC3)nc3ccccc3c2=O)cc1F,0,-4
COc1ccccc1C1CC(c2ccc(Br)cc2)=NN1C(=O)c1ccncc1 (centres undefined),18,-5
COc1cccc2c1OC(c1cccc(F)c1)N1N=C(c3ccco3)CC21 (centres undefined),32,-17
COc1ccc(-c2n[nH]c3c2C(c2ccc(OC)cc2)N(c2ccccc2)C3=O)cc1 (centres undefined),43,-2
Cc1cc(C)nc(Nc2ncc(O)n2-c2ccc(Cl)cc2)n1,2,52*
C=C1CCN([C@@H](Cc2ccccc2)C(=O)NCc2ccc(Cl)c(Cl)c2)S(=O)(=O)c2ccccc21,43,-2
O=c1[nH]c(-c2ccc(Br)cc2)cn1-c1ccc(Cl)cc1,63*,-4
CCN1CCn2cc(C(=O)NCc3ccc(F)cc3)nc2C1,42,-5
CCOc1ccc(NC(=O)c2cc(Cl)ccc2Cl)c([N+](=O)[O-])c1,6,-24
CCOc1ccc(/C=C/C(=O)Nc2nc3ccccc3s2)cc1,27,-1
CC1(C(=O)NCc2ccc(F)cc2)CCCN(S(=O)(=O)c2cccs2)C1 (centres undefined),-5,-6
COc1ccccc1NC(=O)N1CCC(c2cc(N)on2)CC1,-5,-1
CCCc1nn(-c2ccc(Cl)c(Cl)c2)c(C(C)C)c1C(=O)N1CCOCC1,62*,0
CCC[C@H]1[C@@H](OC(=O)NCc2ccc(C(F)(F)F)cc2)CC[C@@]23CCCN2C(=O)CCC[C@@H]13,78*,-19
COc1ccc(C)cc1NC(=O)CN(C)S(=O)(=O)c1ccc(Cl)cc1,-1,-9
O=C(NC(c1cccs1)c1cc([N+](=O)[O-])c2cccnc2c1O)C1CCCCC1 (centres undefined),47,-6
CC(C)(C1=CC(=O)c2ccccc2C1=O)C1OCC2(CO1)CC1C=CC2C1 (centres undefined),53*,/
O=C(CN1C(=O)C2C3C=CC(C3)C2C1=O)Nc1ncc(Br)s1 (centres undefined),-4,-1
COc1ccc(-c2c(C#N)c(N)nc(SCC(=O)c3ccc(O)c(O)c3)c2C#N)cc1,99*,-6
CC(=O)N(c1ccc2oc3c(c2c1)CCCC3)S(=O)(=O)c1cc(C)ccc1C,1,-10
CC(/C=C1\N=C(c2ccc(C)c([N+](=O)[O-])c2)OC1=O)=C\c1ccccc1,3,0
Cc1ccc(S(=O)(=O)N2CCC(=O)N([C@H](COCc3ccc(C(F)(F)F)cc3)C(C)C)CC2)cc1,30,-3
Cc1onc(-c2ccccc2Cl)c1C(=O)Nc1nnc(-c2cccs2)o1,82*,-146
CC(C)C1C(=O)N(Cc2cn(CCC3OCCCO3)nn2)CCS(=O)(=O)N1Cc1ccc(-c2ccccc2)cc1 (centres undefined),56*,-15
CN(Cc1cccs1)C(=O)Nc1ccccc1,2,-2
SMILES,mHTT-CaM PPI inh,Pf apPOL block
CCN1c2cc(C)ccc2-n2cccc2C12CCN(C(=O)Nc1ccc(OC)cc1)CC2,56*,-1
COc1ccc(CNc2nc(-c3ccc(C)cc3)nnc2C)cc1,5,2
CC(C)CCN1C(=O)C(C)(C)COc2ccc(NC(=O)c3cc(=O)c4ccccc4o3)cc21,-4,-1
O=C1C=CC(=NS(=O)(=O)c2cccc(C(=O)O)c2)C=C1,58*,59*
CCc1cc2c3c(c1)C(C)=CC(C)(C)N3C(=O)C2=O,72*,6
O=C(NCc1cccs1)Nc1nc2c(F)cccc2s1,-10,-6
O=C(CN1C(=O)C2CCCN2C(=O)c2cc(F)ccc21)NCc1ccco1 (centres undefined),22,-6
N#Cc1ccc(S(=O)(=O)N2CCC(c3cc(N)on3)CC2)cc1,0,0
Cc1nn(-c2ccc(C(=O)N3CCN(c4cccc(Cl)c4)CC3)cc2)c2c1C(=O)CCC2,83*,-2
Cc1cc(C)c2c(=O)[nH]c(SCC(=O)c3ccc(O)c(O)c3)nc2n1,6,-4
O=C(Nc1ccc(Cl)c(Cl)c1)OC1CC2CCC13CCCC23 (centres undefined),-69,/
Cc1cccc(C(=O)Nc2c3c(nn2C(C)(C)C)CS(=O)(=O)C3)c1,1,-1
CCOc1ccc(S(=O)(=O)Nc2ccc3oc(=O)sc3c2)cc1,13,-3
CC[C@H]1C(c2cccc(C)c2)=NN(c2ccccc2)[C@@H]1CO,-9,-8
CC(=O)N(C)CC(=O)N1N=C(c2cccn2C)CC1c1ccc(Cl)cc1 (centres undefined),65*,0
CC(C)C1N=C(c2ccc3c(c2)OCO3)CC(c2cc(Br)ccc2O)N1 (centres undefined),31,-3
CCOc1nn(CC)cc1C(=O)N1CCN(c2cccc(Cl)c2)CC1,91*,-12
CCCCC(=O)Nc1ccc(NC(=O)Cc2ccc(Cl)cc2)cc1OC,0,-5
CCn1ccc2oc(C)c(C(=O)N3CCC(Cc4ccccc4)CC3)c2c1=O,93*,1
Cc1ccccc1CC(=O)N1CCc2cn(C)c3cccc(c23)C1,42,-2
COc1ccc(C(O)c2nccn2C)cc1 (centres undefined),-5,52*

# Source: PubChem BioAssay (University of Kansas High Throughput Screening Laboratory)
